# Data published in PubChem BioAssay AID1259312 (Keith Lab, Institute of Cancer Science, University of …, 2017).
# The campaign covered roughly 4,500 compounds. About 200 (4.4%) were called active. This excerpt belongs to a sample that is enriched for actives. Values without a mark were called inactive.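 How the source made its calls: active means cell survival measured by absorbance rises more than 2.5-fold over infected cells without compound; inactive means the rest.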
# Test: survival after telomere uncapping, modulators, primary screen, cell-based (AID 1259312);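 further: virus expresses mutant telomerase RNA that uncaps telomeres and kills cells; compound added 2 days after infection so exposure lasts 3 days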
# Details: HCT116 + Ad-hTR-mut, MTT, 5 d; at 10 µM, stronger effect = higher value
row,SMILES,fold change
1,c1cnc(SCc2ccc3nsnc3c2)nc1,1.11
2,CN1CCN(Cc2cc(Cl)c3cccnc3c2O)CC1,3.37 (active)
3,OC[C@H]1O[C@@H](OC[C@H]2O[C@@H](O)[C@H](O)[C@@H](O)[C@@H]2O)[C@H](O)[C@@H](O)[C@@H]1O,-1.38
4,C1CCN(c2nc3nonc3nc2N2CCCC2)C1,-1.59
5,O=C(Cn1c(C(F)(F)F)nc2ccccc21)NC1CCCCC1,-1.95
6,Cc1[nH]nc2c1C1(CCCCC1)C(C#N)=C(N)O2,-1.09
7,CCCCCCC1(C)OCO/C1=C\C[N+](C)(C)C (centres undefined),-1.62
8,O=C1C=CC(=O)N1c1cc(Cl)cc(Cl)c1,-1.38
9,Cc1nc2sc3c(c2c(=O)n1N)CCC3,-1.06
10,N#CCC(c1ccccc1)C(C#N)c1ccc(Br)cc1 (centres undefined),-1.3
11,CCOC(=O)C1CCN(C(=O)C(=O)N2CCC(C(=O)OCC)CC2)CC1,-1.3
12,O=C(ON1C(=O)CCC1=O)ON1C(=O)CCC1=O,-1.28
13,CC(C)(C)[Si](C)(C)N1C(=O)C[C@H]1C(=O)O,1.19
14,C=CCOC(=O)c1sc(NC(=O)c2ccco2)nc1C,-1.45
15,CCCCCCCCCCCCCCC(CC(=O)O)C(=O)O (centres undefined),2.88 (active)
16,COc1ccc(S(=O)(=O)Nc2cc(Cl)c(Cl)cc2Cl)cc1,3.11 (active)
17,O=C(O)/C=C/C(=O)NC1CCCCNC1=O (centres undefined),-1.55
18,O=[N+]([O-])c1ccccc1S(=O)(=O)n1cnc2ccccc21,3.82 (active)
19,O=[N+]([O-])c1ccc(NCCO)c([N+](=O)[O-])c1,1.74
20,O=C1C=CC(=O)N1c1ccc(Cl)c(Cl)c1,-1.48
21,O=S(=O)(Nc1ccc(Cl)cn1)c1ccc(Br)cc1,-1.1
22,O=C1NC(=S)N/C1=C\c1ccc(Cl)cc1Cl,5.07 (active)
23,CC(C(=O)Nn1cnnc1)N1C(=O)c2ccccc2C1=O (centres undefined),-8.91
24,CN(C)c1nc(N)nc(CN(C)S(=O)(=O)c2ccccc2)n1,-1.09
